Source: PubChem BioAssay
The list is not random: actives were taken first. Their share in the collection is about 13%.
A350 fluor: qHTS Assay for Spectroscopic Profiling in A350 Spectral Region. max dye-equivalent concentration, M. AID 590, 2007. Compound autofluorescence, 340/450 nm, Alexa 350 dye-equivalents; hits give high values. 59,000 tested, 11% active; in the data active = max dye-equivalent concentration above about 10 nM; inconclusive = mostly about 1.1 nM to 9.6 nM
HSD17B inhib: qHTS Assay for Inhibitors of HSD17B4, hydroxysteroid (17-beta) dehydrogenase 4; 3-hydroxyacyl-CoA dehydrogenase type-2 (Homo sapiens), Q99714; recombinant HSD17B10, NADH fluorescence kinetic; Potency, µM (highest dose often 57.1 µM), without a hit: at the top dose activity change, negative = inhibition, actives largely listed as inhibitors; 75,000 tested, 7.6% active; AID 893, 2007;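 note: the protocol describes HADH2 (HSD17B10) and not the HSD17B4 of the title; potency is the fitted concentration of half-maximal effect; % is set by controls: 0 for no effect and ±100 for the full control effect; nearly all actives have a fitted effect of over 70% in size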
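Enzyme plus compound, 15 min room temperature; substrate mix added (NAD+ 1 mM, beta-hydroxybutyryl-CoA 90 uM final); plates read kinetically for NADH fluorescence. HADH2 was His-tagged, E. coli-derived, 20 nM.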
AID923: qHTS Assay for Allosteric/Competitive Inhibitors of Caspase-1: Spectroscopic Profiling in AFC Spectral Region. Potency, µM (top dose mostly 57.5 µM), for inactives: at the highest dose fluorescence increase, usual class: activators. compound fluorescence, AFC spectral region (405/520 nm). 75,000 tested, 1.1% active; note: potency is the fitted concentration of half-maximal effect; 0% is about no effect
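Titrations up to 57 uM read every 20 sec for 3 min (405/520 nm) with 50 nM caspase 1 and 5 uM Ac-WEHD-AFC, pH 7.5 HEPES buffer. Fluorescence-vs-time intercept gave baseline, scaled against on-plate AFC standard.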
HADH2 inhib: qHTS Assay for Inhibitors of HADH2 (Hydroxyacyl-Coenzyme A Dehydrogenase, Type II) | AID 886, 2007 | 3-hydroxyacyl-CoA dehydrogenase type-2 (Homo sapiens), Q99714 | 73,000 tested, 3.4% active | Potency, µM (titrated, usually from 57.1 µM), for inactives: top-dose activity change, negative = inhibition, usual class: inhibitors | recombinant HADH2, NADH fluorescence, beta-hydroxybutyryl-CoA; note: potency is the fitted concentration of half-maximal effect; % is set by controls: 0 for no effect and ±100 for the full control effect; nearly all actives have a fitted effect of over 60% in size
Target sequence (Q99714 whole entry, looked up, one chain of several): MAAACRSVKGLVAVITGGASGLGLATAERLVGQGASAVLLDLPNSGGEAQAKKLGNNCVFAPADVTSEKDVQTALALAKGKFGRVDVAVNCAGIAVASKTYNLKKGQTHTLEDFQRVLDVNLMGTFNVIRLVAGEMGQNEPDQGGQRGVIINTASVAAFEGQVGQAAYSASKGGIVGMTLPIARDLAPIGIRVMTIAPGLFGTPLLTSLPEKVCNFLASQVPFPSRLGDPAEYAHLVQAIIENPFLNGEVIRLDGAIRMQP
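Activity measured as NADH fluorescence gain (360/450 nm), taken as the change between first and last reads of a 4-min kinetic run. Conditions: pH 9.0 Tris buffer, 20 nM E. coli-expressed His-tagged enzyme, 1 mM NAD+, 90 uM beta-hydroxybutyryl-CoA; 15-min compound preincubation.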
4MU fluor: qHTS Assay for Spectroscopic Profiling in 4-MU Spectral Region; 59,000 tested, 11% active; max dye-equivalent concentration, M; AID 589, 2007; compound autofluorescence, 340/450 nm, 4-MU equivalents; hits give high values; in the data active = max dye-equivalent concentration above about 10 nM; inconclusive = mostly about 1.1 nM to 9.6 nM
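Compounds in 100 mM Tris, pH 8.0, sat 15 min at room temperature before fluorescence was read at 340 nm excitation/450 nm emission; a per-plate six-point 4-MU standard curve converted signals to dye-equivalent concentration at each compound concentration.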
Active calls of the source: *; [ ] = dose if it differs, or a comment. Unless noted, calls come from the whole dose curve; as a rule, active = well fitted curve in the direction sought with a large enough effect; inconclusive = small, poorly fitted or top-dose-only effect, or another doubt; inactive = no such curve, though single readings can be large; an effect the other way counts as inactive or inconclusive.

Screening CCOc1cc(S(=O)(=O)N2CC=C(c3ccc(F)cc3)CC2)c(OCC)cc1-n1cnnn1 returned A350 fluor inactive, HSD17B inhib inconclusive, AID923 0.6%, HADH2 inhib -3.0% and 4MU fluor inactive.
Screening C=CCn1c(-c2ccoc2)n[nH]c1=S returned A350 fluor inactive, HSD17B inhib 31.6µM*, AID923 0.2%, HADH2 inhib inconclusive and 4MU fluor inactive.
CCC(=O)Nc1cccc(-c2nc3ccccc3o2)c1 was read as A350 fluor inactive, HSD17B inhib 25.1µM*, AID923 -2.1%, HADH2 inhib 15.6% and 4MU fluor inactive.
O=C(Nc1ccc(F)cc1)N(Cc1ccco1)Cc1cc2cc3c(cc2[nH]c1=O)OCO3 was read as A350 fluor 1.33e-07M*, HSD17B inhib 31.6µM*, AID923 0.1%, HADH2 inhib inconclusive and 4MU fluor 1.66e-07M*.
`CC(C)NC(=O)N1CC2(CCN(C(=O)c3ccco3)CC2)C1` gave A350 fluor inactive, HSD17B inhib 1.6%, AID923 -1.6%, HADH2 inhib -11.8% and 4MU fluor inactive.
C#CCCCO/N=C1/C[C@@H](O)[C@@H](O)[C@@H]2[C@@H]3C(=O)N(C4CCCCC4)C(=O)[C@H]3CC[C@H]12 was read as HSD17B inhib 0.3%[11.4 µM], AID923 6.4%[11.5 µM] and HADH2 inhib 2.0%[11.4 µM].
CC(=O)C[C@H](c1ccc([N+](=O)[O-])cc1)c1c(O)c2ccccc2oc1=O was read as A350 fluor inactive, HSD17B inhib -5.5%[25.6 µM], AID923 -0.9%[25.7 µM], HADH2 inhib -10.9%[25.6 µM] and 4MU fluor inactive.
CCOc1ccccc1-c1nc(-c2ccc(NC(=O)Cc3ccc(OC)cc3)cc2)no1 was read as A350 fluor inactive, HSD17B inhib inconclusive, AID923 1.6%, HADH2 inhib 56.0% and 4MU fluor inactive.
O=C(O)C1(C(=O)O)CCN(S(=O)(=O)c2ccccc2)CC1 was read as A350 fluor inactive, HSD17B inhib 11.1%[11.4 µM], AID923 0.3%[11.5 µM], HADH2 inhib 13.2%[11.4 µM] and 4MU fluor inactive.
`CCOc1ccc(-n2cnnn2)cc1S(=O)(=O)Nc1c(C)cccc1C` gave A350 fluor inactive, HSD17B inhib 10.6%, AID923 3.2%, HADH2 inhib 19.4% and 4MU fluor inactive.
For CC(C)S the results were HSD17B inhib 1.8%, AID923 3.6% and HADH2 inhib -2.3%.
COc1cc2c(cc1OC)C(C(=O)O)C(c1ccc(C)o1)N(C)C2=O (stereo not drawn) was read as A350 fluor 4.02e-08M*, HSD17B inhib inconclusive, AID923 2.8%, HADH2 inhib 5.2% and 4MU fluor 3.76e-08M*.
Cc1ccc(NC(=O)c2ccccc2O)cc1 was read as A350 fluor 1.17e-08M*, HSD17B inhib inconclusive, AID923 -0.7%, HADH2 inhib -6.5% and 4MU fluor inconclusive.
`c1ccc(CNc2ncnc3ccc(-c4cccnc4)cc23)cc1` gave A350 fluor inactive, HSD17B inhib inconclusive, AID923 0.9%, HADH2 inhib -4.2% and 4MU fluor inactive.
Screening CCCCCC(=O)Nc1ccc2oc(-c3cccnc3)nc2c1 returned A350 fluor 2.18e-08M*, HSD17B inhib 3.16µM*, AID923 -0.2%, HADH2 inhib 265.9% and 4MU fluor 1.61e-08M*.
Screening O=C(Nc1ccc2oc(-c3ccccc3)nc2c1)c1cccnc1 returned A350 fluor inactive, HSD17B inhib -5.3%, AID923 -0.1%, HADH2 inhib -2.8% and 4MU fluor inactive.
Screening N#Cc1cnc(SCC(=O)c2ccccc2)nc1N returned A350 fluor 1.94e-08M*, HSD17B inhib inconclusive, AID923 -1.8%, HADH2 inhib inconclusive and 4MU fluor 1.68e-08M*.
O=C1CC(c2ccc(F)cc2)Cc2nc(N3CCN(c4ccccc4)CC3)ncc21 (stereo not drawn) was read as A350 fluor inconclusive, HSD17B inhib 60.2%, AID923 0.8%, HADH2 inhib inconclusive and 4MU fluor 2.03e-08M*.
COc1cccc(NC(=O)N2CCN(c3cccc(C)c3)C(C)C2)c1 (stereo not drawn) was read as A350 fluor inactive, HSD17B inhib -3.7%, AID923 -0.3%, HADH2 inhib 1.4% and 4MU fluor inactive.
